Measurements: PubChem BioAssay (Tox21)
Results filed as inconclusive are left out. Calls of active or inactive are those of the source. Unless noted, calls follow the shape of the dose curve; as a rule, active = well fitted curve in the direction sought with a large enough effect in the repeat runs; inconclusive = weak or mixed curves; inactive = no such curve, though single readings can be large; an effect the other way counts as inactive or inconclusive.

How the values were obtained:
[1] = qHTS assay to identify small molecule antagonists of the estrogen receptor beta (ER-beta) signaling pathway - cell viability counter screen (AID 1259382); also: nearly all actives have a fitted effect of over 55% in size; also: potency is read from the fitted curve at half-maximal effect
Summary of the method: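 Agonist-stimulated (1nM E2) ER-beta-UAS-bla HEK293T cells are incubated with library compounds for 16 hr at 37C. Cell viability is then assessed in the reporter-assay wells by adding CellTiter-Glo and reading luminescence after 30 min.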

[2] = biological target: Estrogen receptor (Homo sapiens) (UniProt P03372); experiment: qHTS assay to identify small molecule agonists of the estrogen receptor alpha (ER-alpha) signaling pathway in the presence of an antagonist (AID 1259383; calls by dose curve; also: nearly all actives have a fitted effect of over 15% in size; also: potency is read from the fitted curve at half-maximal effect; as to activation: top concentration of the series differs between compounds)
Summary of the method: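 Using VM7Luc4E2 cells seeded 24hr before treatment, antagonist ICI-182,780 (10.0nM final) was added, followed by compounds at 15 concentrations. Plates incubated 22hr; ONE-Glo luminescence quantified reporter activity.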

[3] = qHTS assay to identify small molecule agonists or antagonists of the thyroid stimulating hormone receptor (TSHR) signaling pathway - wild type cell line counter screen (AID 1259384; calls by dose curve)
Summary of the method: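 Wild-type HEK293 cells were plated 18 h at 37 C/5% CO2, pin-dosed with compound plus Ro20-1724 medium, held 30 min at room temperature, then given cAMP-d2 and anti-cAMP-cryptate; fluorescence was read after 1 h. Fifteen concentrations, triplicate.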

[4] = biological target: Thyrotropin receptor (Homo sapiens) (UniProt P16473); experiment: qHTS assay to identify small molecule antagonists of the thyroid stimulating hormone receptor (TSHR) signaling pathway (AID 1259385; calls by dose curve; also: nearly all actives have a fitted effect of over 20% in size; also: potency is read from the fitted curve at half-maximal effect)
Summary of the method: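 TSHR-HEK293 cells were plated and held 18 h at 37C/5% CO2, then given compound plus Ro20-1724 and stimulated with TSH at 1.5 ng/mL final. After 30 min at room temperature, cAMP was detected with cAMP-d2/anti-cAMP-cryptate (1 h) by fluorescence.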

[5] = qHTS assay to identify small molecule agonists of the estrogen receptor alpha (ER-alpha) signaling pathway in the presence of an antagonist - cell viability counter screen (AID 1259386);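 also: cells exposed to compounds for 22 h at 37 °C before the viability read; nearly all actives have a fitted effect of over 30% in size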; also: potency is read from the fitted curve at half-maximal effect
Summary of the method: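 ICI-182,780 at 10.0nM final accompanies the compound titration (15 concentrations, 22hr, 37C) on VM7Luc4E2 cells. The CellTiter-Fluor fluorescence readout runs in the same wells as the luciferase assay.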

[6] = biological target: Progesterone receptor (Homo sapiens) (UniProt P06401); experiment: qHTS assay to identify small molecule agonists of the progesterone receptor (PR) signaling pathway (AID 1346784; calls by dose curve; also: nearly all actives have a fitted effect of over 30% in size)
Summary of the method: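 Beta-lactamase reporter read-out: after 16 hr compound treatment at 37C and a further 2 hr at room temperature with LiveBLAzer B/G FRET substrate, fluorescence was measured in PR-UAS-bla HEK 293T cells grown in 2% charcoal-stripped serum.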

[7] = biological target: Progesterone receptor (Homo sapiens) (UniProt P06401); experiment: qHTS assay to identify small molecule antagonists of the progesterone receptor (PR) signaling pathway (AID 1346795; active = well fitted inhibition curve with a large enough effect in the signal ratio in the repeat runs, not every such curve was filed as active; the % refers to the signal ratio; also: potency is read from the fitted curve at half-maximal effect)
Summary of the method: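 Read-out is fluorescence from the LiveBLAzer B/G FRET substrate, cleaved by a UAS-controlled beta-lactamase in PR-UAS-bla HEK293T cells after 16 hr exposure to compound plus 1 nM promegestone (final), followed by 2 hr at room temperature.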

[8] = qHTS assay to identify small molecule antagonists of the TGF-beta/Smad signaling pathway - cell viability counter screen (AID 1346824); also: nearly all actives have a fitted effect of over 50% in size
Summary of the method: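 SBE-bla HEK 293T cells were plated overnight at 37 C, then given compounds in DMSO plus TGF-beta1 (added as 0.25 ng/mL solution) for 5 hr. After the bla read, CellTiter-Glo was added to the same wells and luminescence read after 30 min at room temperature.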

[9] = qHTS assay to identify small molecule agonists of the TGF-beta/Smad signaling pathway - cell viability counter screen (AID 1346829); also: top concentration of the series differs between compounds; nearly all actives have a fitted effect of over 45% in size
Summary of the method: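 Same-well cytotoxicity: CellTiter-Glo added after the 2 hr room-temperature beta-lactamase substrate step, luminescence measured 30 min later; cells had 5 hr of compound at 37 C.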

[10] = qHTS assay to identify small molecule agonists of the TGF-beta/Smad signaling pathway (AID 1346859; active = well fitted activation curve with a large enough effect in the signal ratio in the repeat runs, not every such curve was filed as active; the % refers to the signal ratio; also: series mostly up to about 77 µM)
Summary of the method: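 SBE-bla HEK 293T, 4,000 cells/well, plated o/n; cpd in DMSO, 5 hr, 37 C/5% CO2; B/G FRET substrate 2 hr RT; ex 405, em 460/530 nm.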

[11] = biological target: Thyrotropin-releasing hormone receptor (Homo sapiens) (UniProt P34981); experiment: qHTS assay to identify small molecule antagonists of the thyrotropin-releasing hormone receptor (TRHR) signaling pathway (AID 1346877; active = well fitted inhibition curve with a large enough effect in the repeat runs, not every such curve was filed as active; also: series mostly up to about 51 µM)
Summary of the method: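 Screening used HEK293 cells engineered with TRHR, with a brief 5 min room-temperature compound exposure preceding addition of TRH to 1 nM. The read-out was kinetic calcium-dye fluorescence, concentration-response from 15 doses in triplicate.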

[12] = biological target: Thyrotropin-releasing hormone receptor (Homo sapiens) (UniProt P34981); experiment: qHTS assay to identify small molecule agonists of the thyrotropin-releasing hormone receptor (TRHR) signaling pathway (AID 1346891; calls by dose curve; also: series mostly up to about 58 µM)
Summary of the method: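 Intracellular calcium rise, read as fluorescence every second for 3 min, served as the agonist signal in dye-loaded HEK293 cells expressing TRHR; each compound ran at 15 concentrations in triplicate.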

[13] = Human pregnane X receptor (PXR) small molecule agonists, qHTS cell viability counter screen (AID 1346977); also: nearly all actives have a fitted effect of over 50% in size; also: potency is read from the fitted curve at half-maximal effect
Summary of the method: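 PXR-Luc HepG2, 2,000 cells/well, 5% charcoal-stripped FBS; 5hr settle; cpd 24hr, 37C/5% CO2; CellTiter-Fluor at 23hr, read 1hr later (fluorescence).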

[14] = Caspase-3/7 induction in HepG2 cells by small molecules, qHTS assay (AID 1346978); also: nearly all actives have a fitted effect of over 15% in size; also: potency is read from the fitted curve at half-maximal effect
Summary of the method: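 Wild-type HepG2 cells (2,000/well) were settled 5 h at 37 C, 5% CO2, then exposed to compounds in DMSO for 17 h. Caspase-3/7 activity was read by luminescence 30 min after adding Caspase-Glo 3/7 reagent at room temperature.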

[15] = Caspase-3/7 induction in CHO-K1 cells by small molecules, qHTS cell viability counter screen (AID 1346979); also: nearly all actives have a fitted effect of over 35% in size; also: potency is read from the fitted curve at half-maximal effect
Summary of the method: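 Cells (CHO-K1, wild type) are plated at 1,500 per well and incubated 5hr. Test compounds in DMSO are then pinned in, followed by 16hr at 37C and 5% CO2. Viability is read by CellTiter-Fluor fluorescence after 1hr.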

[16] = Caspase-3/7 induction in CHO-K1 cells by small molecules, qHTS assay (AID 1346980); also: nearly all actives have a fitted effect of over 15% in size
Summary of the method: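 Wild-type cells were seeded at 1,500 per well and settled 5 hr at 37 C, 5% CO2, then exposed to DMSO-dissolved compounds for 17 hr. Caspase-Glo 3/7 reagent was added, and luminescence was read after 30min at room temperature.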

[17] = qHTS assay to identify small molecule antagonists of the progesterone receptor (PR) signaling pathway - cell viability counter screen (AID 1346798); also: nearly all actives have a fitted effect of over 50% in size; also: potency is read from the fitted curve at half-maximal effect
Summary of the method: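 HEK293T PR-UAS-bla, 2% charcoal-stripped FBS; 4 hr pre-plate; cpd + R5020, 16 h 37C; LiveBLAzer read first; then CellTiter-Glo 30 min RT, luminescence.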

[18] = qHTS assay to identify small molecule agonists of the progesterone receptor (PR) signaling pathway - cell viability counter screen (AID 1346799; calls by dose curve; also: nearly all actives have a fitted effect of over 45% in size; also: potency is read from the fitted curve at half-maximal effect)
Summary of the method: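 Luminescence from CellTiter-Glo, added after the beta-lactamase FRET read in the same wells, gave cytotoxicity in PR-UAS-bla HEK293T cells treated with compounds for 16 hr at 37C.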

[19] = biological target: Androgen receptor (Homo sapiens) (UniProt P10275); experiment: qHTS assay to identify small molecule agonists of the androgen receptor (AR) signaling pathway in the presence of an antagonist (AID 1259381; calls by dose curve; also: nearly all actives have a fitted effect of over 15% in size)
Summary of the method: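 Using human MDA-kb2 cells with an MMTV promoter–luciferase construct (AR and GR response elements), agonist activity is scored under 3.0uM nilutamide (final) co-treatment; 16hr incubation, 37C, luminescence readout via ONE-Glo.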

Measured: Potency

Sequence of Estrogen receptor (Homo sapiens) (P03372 whole entry, looked up): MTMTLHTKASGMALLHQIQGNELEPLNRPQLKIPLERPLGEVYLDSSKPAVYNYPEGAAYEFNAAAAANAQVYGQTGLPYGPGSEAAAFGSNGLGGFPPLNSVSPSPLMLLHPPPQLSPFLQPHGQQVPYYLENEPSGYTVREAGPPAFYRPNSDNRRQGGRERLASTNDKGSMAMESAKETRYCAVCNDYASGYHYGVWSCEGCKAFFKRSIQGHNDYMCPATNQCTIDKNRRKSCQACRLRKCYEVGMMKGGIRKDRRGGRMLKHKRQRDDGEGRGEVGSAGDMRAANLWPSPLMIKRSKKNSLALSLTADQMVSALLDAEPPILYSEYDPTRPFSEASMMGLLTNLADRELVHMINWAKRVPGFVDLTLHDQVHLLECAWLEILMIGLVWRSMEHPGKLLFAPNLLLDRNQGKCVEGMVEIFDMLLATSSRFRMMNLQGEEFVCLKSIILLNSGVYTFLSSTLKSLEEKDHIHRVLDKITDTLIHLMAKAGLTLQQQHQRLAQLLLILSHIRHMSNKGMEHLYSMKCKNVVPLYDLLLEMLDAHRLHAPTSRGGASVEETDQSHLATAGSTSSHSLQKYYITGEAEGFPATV
Sequence of Androgen receptor (Homo sapiens) (P10275 whole entry, looked up): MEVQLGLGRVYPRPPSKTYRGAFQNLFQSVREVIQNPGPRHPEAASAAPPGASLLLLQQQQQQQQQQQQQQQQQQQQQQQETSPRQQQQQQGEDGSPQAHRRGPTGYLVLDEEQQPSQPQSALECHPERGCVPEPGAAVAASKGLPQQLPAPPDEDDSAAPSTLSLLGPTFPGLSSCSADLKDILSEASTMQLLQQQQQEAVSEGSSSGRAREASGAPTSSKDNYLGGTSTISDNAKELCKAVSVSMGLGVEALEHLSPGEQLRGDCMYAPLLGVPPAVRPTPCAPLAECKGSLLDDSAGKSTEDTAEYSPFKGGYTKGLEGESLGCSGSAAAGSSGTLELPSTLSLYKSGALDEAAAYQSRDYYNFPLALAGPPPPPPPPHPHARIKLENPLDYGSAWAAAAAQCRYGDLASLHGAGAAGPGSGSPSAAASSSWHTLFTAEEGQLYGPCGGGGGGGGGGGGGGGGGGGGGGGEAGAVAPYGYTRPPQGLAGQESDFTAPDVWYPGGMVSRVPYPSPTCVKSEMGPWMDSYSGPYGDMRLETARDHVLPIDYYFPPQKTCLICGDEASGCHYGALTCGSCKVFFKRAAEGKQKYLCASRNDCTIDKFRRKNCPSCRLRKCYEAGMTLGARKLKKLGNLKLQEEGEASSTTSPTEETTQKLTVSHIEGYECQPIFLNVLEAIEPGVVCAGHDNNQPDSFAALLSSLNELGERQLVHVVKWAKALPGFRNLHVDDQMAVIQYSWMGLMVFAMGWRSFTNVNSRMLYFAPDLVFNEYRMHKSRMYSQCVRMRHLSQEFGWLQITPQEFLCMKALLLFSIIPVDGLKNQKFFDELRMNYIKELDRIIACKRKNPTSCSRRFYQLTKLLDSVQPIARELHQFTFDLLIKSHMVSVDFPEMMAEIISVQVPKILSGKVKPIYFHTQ
Sequence of Thyrotropin-releasing hormone receptor (Homo sapiens) (P34981 whole entry, looked up): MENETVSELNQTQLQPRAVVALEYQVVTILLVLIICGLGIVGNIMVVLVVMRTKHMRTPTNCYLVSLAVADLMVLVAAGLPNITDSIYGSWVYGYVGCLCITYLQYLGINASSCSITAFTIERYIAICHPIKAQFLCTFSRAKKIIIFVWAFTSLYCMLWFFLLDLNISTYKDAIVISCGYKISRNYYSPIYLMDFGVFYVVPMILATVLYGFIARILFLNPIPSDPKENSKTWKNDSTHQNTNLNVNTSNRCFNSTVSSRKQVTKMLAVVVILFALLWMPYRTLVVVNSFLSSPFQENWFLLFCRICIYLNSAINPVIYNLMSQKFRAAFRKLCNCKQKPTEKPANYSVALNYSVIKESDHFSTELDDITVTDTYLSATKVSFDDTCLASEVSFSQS
Sequence of Progesterone receptor (Homo sapiens) (P06401 whole entry, looked up): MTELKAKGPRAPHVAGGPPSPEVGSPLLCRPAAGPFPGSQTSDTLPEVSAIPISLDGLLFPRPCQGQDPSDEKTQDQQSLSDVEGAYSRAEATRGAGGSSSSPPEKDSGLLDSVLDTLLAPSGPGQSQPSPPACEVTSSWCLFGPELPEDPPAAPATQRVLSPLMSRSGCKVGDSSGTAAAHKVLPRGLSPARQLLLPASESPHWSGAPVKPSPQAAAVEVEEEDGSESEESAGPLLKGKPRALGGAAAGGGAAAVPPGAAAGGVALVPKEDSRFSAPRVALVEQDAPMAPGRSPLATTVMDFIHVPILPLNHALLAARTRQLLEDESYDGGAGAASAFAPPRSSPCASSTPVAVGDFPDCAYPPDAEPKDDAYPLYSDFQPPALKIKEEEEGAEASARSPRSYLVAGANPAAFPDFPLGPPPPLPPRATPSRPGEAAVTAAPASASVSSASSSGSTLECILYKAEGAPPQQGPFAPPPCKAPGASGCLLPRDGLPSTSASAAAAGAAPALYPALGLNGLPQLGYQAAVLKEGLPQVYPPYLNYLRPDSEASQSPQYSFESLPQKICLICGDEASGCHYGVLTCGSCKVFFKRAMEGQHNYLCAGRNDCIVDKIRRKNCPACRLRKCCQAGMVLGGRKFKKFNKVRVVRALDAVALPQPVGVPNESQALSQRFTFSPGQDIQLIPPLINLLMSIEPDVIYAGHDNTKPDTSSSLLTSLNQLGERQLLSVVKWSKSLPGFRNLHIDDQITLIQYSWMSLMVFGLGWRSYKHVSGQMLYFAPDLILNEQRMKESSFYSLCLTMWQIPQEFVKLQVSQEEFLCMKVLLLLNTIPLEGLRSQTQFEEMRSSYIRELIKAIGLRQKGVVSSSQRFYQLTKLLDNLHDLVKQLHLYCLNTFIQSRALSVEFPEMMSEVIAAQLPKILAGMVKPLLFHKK
Sequence of Thyrotropin receptor (Homo sapiens) (P16473 whole entry, looked up): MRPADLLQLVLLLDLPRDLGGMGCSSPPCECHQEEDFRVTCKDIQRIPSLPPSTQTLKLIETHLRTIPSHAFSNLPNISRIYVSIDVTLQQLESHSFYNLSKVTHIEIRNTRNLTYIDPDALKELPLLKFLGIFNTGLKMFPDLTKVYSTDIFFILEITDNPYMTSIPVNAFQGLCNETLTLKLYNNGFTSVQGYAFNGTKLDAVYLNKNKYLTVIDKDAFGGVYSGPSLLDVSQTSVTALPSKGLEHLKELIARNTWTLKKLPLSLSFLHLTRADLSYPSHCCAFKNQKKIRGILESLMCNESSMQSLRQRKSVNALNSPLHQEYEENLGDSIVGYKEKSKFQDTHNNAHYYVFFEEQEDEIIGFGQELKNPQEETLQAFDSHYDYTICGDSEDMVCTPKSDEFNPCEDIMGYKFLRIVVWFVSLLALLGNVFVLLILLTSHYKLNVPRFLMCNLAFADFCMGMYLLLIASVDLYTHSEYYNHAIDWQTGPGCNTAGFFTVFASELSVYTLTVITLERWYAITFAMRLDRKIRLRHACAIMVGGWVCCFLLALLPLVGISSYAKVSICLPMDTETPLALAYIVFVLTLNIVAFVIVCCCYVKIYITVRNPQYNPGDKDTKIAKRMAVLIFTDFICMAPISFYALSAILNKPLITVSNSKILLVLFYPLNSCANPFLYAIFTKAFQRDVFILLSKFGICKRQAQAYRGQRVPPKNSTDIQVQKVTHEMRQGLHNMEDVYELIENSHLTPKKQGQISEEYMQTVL

Nc1ccc(Oc2cccc(Oc3ccc(N)cc3)c2)cc1
active: [7] 30.6 µM
inactive: [1] | [2] | [3] | [4] | [5] | [6] | [8] | [9] | [10] | [11] | [12] | [13] | [14] | [15] | [16]

CCOc1ccc([N+](=O)[O-])cc1
inactive: [1] | [5] | [8] | [9] | [10] | [12] | [13] | [16]
active: [2] 24.7 µM | [14] 55.3 µM

Oc1ccc(Cl)cc1C1CCCC1
inactive: [1] | [2] | [3] | [4] | [5] | [6] | [17] | [18] | [8] | [9] | [10] | [11] | [12] | [13] | [16]

O=C(Nc1ccccc1)c1cc(Cl)ccc1O
inactive: [1] | [2] | [3] | [4] | [10] | [12] | [14] | [16]
active: [5] 15.4 µM | [13] 12.2 µM | [15] 17.2 µM

Nc1ccc(Cl)c([N+](=O)[O-])c1
active: [7] 54.5 µM | [15] 54.5 µM
inactive: [19] | [5] | [6] | [18] | [8] | [9] | [10] | [12] | [13] | [14] | [16]

NCc1cccc(C2CCN(C(=O)c3ccc(C#Cc4ccccc4F)o3)CC2)c1
inactive: [19] | [2] | [10] | [11] | [12]
active: [1] 61.1 µM | [17] 48.6 µM | [18] 61.1 µM

CCCCCc1ccc(O)cc1
inactive: [19] | [2] | [3] | [4] | [5] | [6] | [17] | [18] | [8] | [9] | [10] | [13] | [16]

C/C(=C\c1ccc(C(=O)O)cc1)c1ccc2c(c1)C(C)(C)CCC2(C)C
inactive: [3] | [5] | [6] | [17] | [18] | [8] | [9] | [10] | [12] | [13] | [14] | [15] | [16]
active: [4] 29.8 µM

CCCCCCCCCC[N+](C)(CCCCCCCCCC)CCC[Si](OC)(OC)OC
active: [18] 24.3 µM | [15] 30.6 µM
inactive: [2] | [3] | [4] | [6] | [10] | [11] | [12]
